RE007 growth inh: less growth of the S. pombe RE007 Vpr strain. S. pombe RE007 Vpr strain, BacTiter-Glo ATP luminescence, 24 h. 360,000 tested, 0.21% active. Potency, µM (highest dose often 92.2 µM), without a hit: at the highest dose activity change, negative = less growth, most hits filed as inhibitors. AID 651644; active = well fitted falling curve with a large enough effect; inconclusive = small, poorly fitted or top-dose-only effect; inactive = no such curve, though single readings can be large or run the other way; note: nearly all actives have a fitted effect of over 50% in size
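Fission yeast RE007 carrying one integrated HIV-1 vpr copy, seeded at OD 0.01 in PMG+AL medium with 23 nL pinned compound. Grown 24 h at 30 degrees; viability read by BacTiter-Glo luminescence after 5 min.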
TbPYK inhibitor: T. brucei pyruvate kinase inhibition. Q57TT1. TbPYK enzyme, Kinase-Glo Plus ATP luminescence, 45 min. Potency, µM (top dose mostly 76.8 µM), for the others: at the highest dose activity, negative = inhibition, most hits filed as inhibitors. 410,000 tested, 0.12% active. AID 624173; note: nearly all actives have a fitted effect of over 50% in size
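Screened from lowest to highest concentration, compounds were pinned into TbPYK/substrate mixtures, and ADP (130 uM final) was added. Plates sat at room temperature for 45 min prior to Kinase-Glo Plus detection by luminescence.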
Sm TGR block: S. mansoni TGR enzyme inhibition. purified TGR, DTNB reduction, TNB absorbance 405 nm. Potency, µM (top dose mostly 114 µM), for inactives: at the top dose activity change, negative = inhibition, usual class: inhibitors. 360,000 tested, 3% active; note: nearly all actives have a fitted effect of over 60% in size
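First, TGR (20 nM dispensed) and NADPH were mixed with compound. Second, a 15 min room-temperature incubation followed. Third, further NADPH and then DTNB were added to start the reaction. Finally, TNB absorbance was monitored kinetically.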
LmPK inh: blocks Leishmania mexicana pyruvate kinase activity; Q27686; purified LmPK, Kinase-Glo ATP luminescence, 1 h; Potency, µM (titrated, usually from 57.5 µM), for the others: at the top dose activity change, negative = inhibition, actives largely listed as inhibitors; 290,000 tested, 0.37% active; AID 1721
Target sequence (Q27686 whole entry, looked up): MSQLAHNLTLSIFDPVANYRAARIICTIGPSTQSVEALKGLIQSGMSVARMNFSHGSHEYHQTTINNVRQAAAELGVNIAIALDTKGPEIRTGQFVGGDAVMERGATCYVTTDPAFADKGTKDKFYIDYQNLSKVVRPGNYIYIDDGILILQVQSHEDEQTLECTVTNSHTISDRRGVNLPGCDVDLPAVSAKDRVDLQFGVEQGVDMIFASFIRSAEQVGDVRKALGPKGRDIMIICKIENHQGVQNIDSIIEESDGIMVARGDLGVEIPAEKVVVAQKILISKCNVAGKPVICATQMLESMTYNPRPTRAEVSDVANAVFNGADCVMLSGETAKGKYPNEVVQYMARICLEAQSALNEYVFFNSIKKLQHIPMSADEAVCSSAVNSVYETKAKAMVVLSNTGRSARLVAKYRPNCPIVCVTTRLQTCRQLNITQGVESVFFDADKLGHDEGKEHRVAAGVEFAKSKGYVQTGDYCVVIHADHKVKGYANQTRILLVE
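Screened at intermediate enzyme activity to detect both inhibitors and activators: LmPK at 0.1 nM, with a 0.5 nM enzyme column as activation reference. PEP 0.5 mM, ADP 0.1 mM; ATP detected by luminescence after 1 h.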
Active calls of the source: *; u = inconclusive; x = no result shown; [ ] = dose if it differs, or a comment. Hits are enriched below; roughly 3% of the tested compounds scored in any of these assays. Unless noted, calls come from the whole dose curve; as a rule, active = well fitted curve in the direction sought with a large enough effect; inconclusive = small, poorly fitted or top-dose-only effect, or another doubt; inactive = no such curve, though single readings can be large; an effect the other way counts as inactive or inconclusive. % is set by controls: 0 for no effect and ±100 for the full control effect; potency is the fitted concentration of half-maximal effect.

SMILES | RE007 growth inh | TbPYK inhibitor | Sm TGR block | LmPK inh
O=C(CCNS(=O)(=O)c1ccc2c(c1)CCN2C(=O)C1CC1)N1CCN(c2ccc(F)cc2)CC1 | x | 3.1% | -17.2% | x
CCOc1cc(C2C(C(=O)N3CCCCC3)=C(C)NC3=C2C(=O)CCC3)cc(Br)c1O (stereo not given) | 1.1% | -8.6% | 25.1µM* | 2.1%
Cn1c(SCc2ccc(Cl)cc2)nnc1C1CC1 | -5.0% | 5.0% | -12.0% | -0.1%
CCCCn1c(O)c(/C=C/C=C/C=Nc2ccccc2)sc1=S | -1.9% | -11.4% | 20µM* | -0.8%
CCCCN(CCCC)C(=O)c1cc(Cl)ccc1[N+](=O)[O-] | -1.4% | -1.8% | -7.5% | 4.1%
CCOC(=O)N1CCN(Cc2nc3cc(NC(=O)c4ccc([N+](=O)[O-])cc4)ccc3n2C(C)C)CC1 | x | -5.6% | -7.2% | x
CCOC(=O)c1c(-c2ccc(C)cc2)csc1NC(=O)c1cc(=O)c2ccc(C)cc2o1 | x | 0.8% | -0.3% | x
Cn1c(N)c(C(=O)COC(=O)c2cc(-c3ccco3)nc3ccccc23)c(=O)n(Cc2ccccc2)c1=O | x | x | 8.91µM* | 2.7%
COc1ccc(-c2nc3scc(CCNC(=O)c4cc(OC)cc(OC)c4)n3n2)cc1 | x | -1.6% | -1.0% | x
O=C(NCCc1ccccc1)C1CCN(Cc2cc3ccccc3n2Cc2cccc(Cl)c2)CC1 | x | 3.4% | 2.9% | x
Cc1oc(-c2ccccc2F)nc1CS(=O)(=O)CC(=O)N1CCCCCC1 | -2.6% | 4.3% | 11.2µM* | -5.1%
CCc1ccccc1NC(=O)CNC(=O)c1ccc(S(=O)(=O)NCc2ccco2)cc1 | -0.4% | -7.1% | x | x
S=C(Nc1cccnc1)Nc1ccccc1Br | 11.2% | -4.0% | 6.31µM* | 2.8%
Cc1ccc(N2C(=O)C3C4C=CC(CNC(=S)N5CCN(c6cccc(C)c6)C(C)C5)(O4)C3C2=O)cc1 (stereo not given) | 2µM* | -14.6% | 3.16µM* | -2.1%
Cc1c(Cl)cccc1NC(=O)C(=O)NCC(c1cccnc1)N1CCN(c2ccccc2)CC1 (stereo not given) | x | 0.8% | -4.6% | x
O=[N+]([O-])c1ccc(N=Nc2c(Cl)cc(O)cc2Cl)cc1 | x | -27.6% | 0.0% | 22.4µM*
COc1ccc(NC(=O)CCNS(=O)(=O)c2ccc(Cl)c([N+](=O)[O-])c2)cc1S(N)(=O)=O | 9.4% | -0.7% | 35.5µM* | 8.0%
COc1cc(NS(=O)(=O)c2ccc(NC(=S)NC(=O)c3ccc(F)c(F)c3)cc2)nc(OC)n1 | 14.1% | 1.4% | 22.4µM* | 2.4%
CCC(=O)Nc1ccccc1-c1nc2ccccc2n(C(C)C(=O)Nc2ccc(OC)cc2)c1=O (stereo not given) | x | 3.8% | -13.3% | x
CC(=O)c1ccc(NC(=O)c2ccc(-c3ccc(Cl)cc3)o2)cc1 | x | 0.1% | 39.8µM* | x
COc1ccc2c(c1)c(C(O)CN1CCN(Cc3ccc4c(c3)OCO4)CC1)c(C)n2C (stereo not given) | -21.5% | -14.4% | 25.1µM* | -0.9%
N#CC1(NC(=O)CSc2nnc(C3CC3)n2N)CCCCC1 | -3.0% | 8.9% | x | x
COc1ccc(-c2cc(C(=O)OCC(=O)c3c(N)n(C)c(=O)n(C)c3=O)c3ccccc3n2)cc1 | -13.0% | -1.0% | 0.4% | 4.0%
Cc1cccc(C)c1NC(=O)CNC(=O)c1ccc(S(=O)(=O)NCc2ccco2)cc1 | 0.8% | -13.4% | 20µM* | x
COC(=O)C1=C(C)N(Cc2ccccc2)C(=O)N[C@H]1c1cccc(C(F)(F)F)c1 | -3.5% | -1.7% | -0.7% | -4.1%[11.5 µM]
SMILES | RE007 growth inh | TbPYK inhibitor | Sm TGR block | LmPK inh
CCOC(=O)C1CCN(C(c2ccc(C)cc2)c2sc3nc(-c4ccco4)nn3c2O)CC1 (stereo not given) | x | 1.6% | -5.7% | x
CC(C)CSc1oc(-c2ccco2)nc1S(=O)(=O)c1ccccc1 | 10.5% | -2.7% | 44.7µM* | 2.3%
CC1=Nc2cc(C(=O)NCc3ccccc3Cl)ccc2Sc2c(C)ccc(C)c21 | x | -4.5% | -4.3% | x
CCOC(=O)c1cc(OC(=O)c2ccccc2OC)n(-c2ccccc2)n1 | 10.2% | -8.0% | 35.5µM* | 11.5%
Cc1ccc(-c2ccc(CCC(=O)O)n2-c2ccc(C)c(Cl)c2)cc1 | x | -11.3% | 17.8µM* | x
CN1C(=O)NC(c2cccc(O)c2)C(C(=O)c2cccs2)C1(O)C(F)(F)F (stereo not given) | -13.1% | 2.1% | 3.55µM* | -1.1%
CN(C)S(=O)(=O)c1ccc(C(=O)Oc2cc(=O)[nH]c3ccccc23)cc1 | -2.4% | -3.3% | 20µM* | -5.5%
CCCNC(=O)c1ccc(S(=O)(=O)c2ccc(OC)cc2)c([N+](=O)[O-])c1 | -7.0% | 1.1% | 2.24µM* | 9.2%
Cn1c(=O)c2ccccc2n2c(CCl)nnc12 | -22.1% | -13.7% | 31.6µM* | 0.1%
COc1ccc(NC(=O)Nc2ccccc2C(N)=O)cc1OC | 5.9% | 2.5% | 2.3% | u
C=CCNc1nc(C2(C)CC3(CC(C)(C)OC3=O)C(=O)O2)cs1 (stereo not given) | -1.6% | -10.1% | 50.1µM* | -5.0%
COc1cccc(OC)c1C(=O)Nc1cc(Cl)ccc1N1CCOCC1 | -8.4% | -9.9% | -12.5% | 2.1%
Cn1c(SCC(=O)NCc2ccco2)nnc1-c1c[nH]c2ccccc12 | -12.9% | -12.0% | -18.4% | -2.9%
CCOC(=O)N1CCN(C(=O)CCS(=O)(=O)c2ccc3c(c2)CC(C)N3C(=O)CC)CC1 (stereo not given) | 0.0% | 11.4% | 22.4µM* | 6.1%
COc1ccc(CCNC(=O)Cn2nc(C)n3c(cc4cc(F)ccc43)c2=O)cc1OC | x | 4.1% | 4.0% | x
COc1ccc(OCC(=O)N/N=C/C(C)=C/c2ccco2)c(Br)c1 | -10.4% | 2.5% | 39.8µM* | -1.4%
O=C(CCS(=O)(=O)c1nc(-c2cccs2)cc(C(F)(F)F)n1)Nc1cc(Br)ccc1O | x | 0.0% | 17.8µM* | x
COc1ccc(Cl)cc1-n1c(C)ccc1C | -1.5% | -6.6% | 50.1µM* | -0.4%
Cc1ccc(C)c(S(=O)(=O)c2nnn3c2nc(NC(C)C)c2sccc23)c1 | x | 1.2% | 0.4% | x
COc1cccc(CNC(=O)C(=O)NCC(c2cccs2)S(=O)(=O)c2cccs2)c1 (stereo not given) | x | -1.4% | 25.1µM* | x
CCCCCCCN(CC)CCCC(O)c1ccc(NS(C)(=O)=O)cc1 (stereo not given) | x | 1.0% | x | x
CC(/C=C/c1ccccc1)=N\Nc1nc2c(c(=O)[nH]c(=O)n2C)n1CCO | 7.3% | 0.3% | 14.1µM* | 0.5%
COc1cc2sc(-c3ccc(S(C)(=O)=O)cc3)c(-c3ccc4c(c3)OCO4)c2cc1OC | 13.0% | -3.0% | x | x
CCOc1ccc(-c2ccc(SCC)nn2)cc1 | -7.7% | u | x | 11.2µM*
O=C(O)C(O)Cc1c[nH]c2ccccc12 (stereo not given) | 38.1% | -0.4% | 6.5% | -1.2%
O=C(NCCc1ccccc1Cl)c1ccc2c(=O)n(-c3ccccc3)c(=O)[nH]c2c1 | x | 1.6% | -2.6% | x
C=CCN(C/C(=N\O)c1sc(C(=O)OCC)nc1C)c1cccc(Br)c1 | 0.3% | 0.9% | x | x
CCOC(=O)COn1c(=O)c(-c2cccs2)[n+]([O-])c2ccccc21 | -7.9% | -4.0% | 20µM* | -0.5%
COc1ccc(CCNC(=O)CSc2nnnn2-c2cccc(C(C)=O)c2)cc1OC | x | -2.4% | 1.6% | x
